# B1: GBRAPL2_175_7339 (protein)
# chain: AAYEKLLAEIIELLLEIAEKANDEVSDLLEAAAAVLETDGLAGAERAARLVKEAAEEAKDNPQLQEALKLIAEALKALAAGAAPEEVKKLLDKAKEVLKK
# B2: GBRAPL2_175_7327 (protein)
# chain: SEMEELIKRLVELLLRLAEKLDGLASDLLLAAAALLEEEGVDAAKRAAELVKEAAKEIKDNPKLKAAAEELARALKLIAEGAPPEEVKKELEKAEKLLEE
# B3: GBRAPL2_175_7338 (protein)
# chain: AARAALLARIIELLDELAERADDEVADLLDAAAAVLEEEGEAGAERAARLVAEAAREAADDPRLRAALEAVAAALAALAAGAAPAEVQALLDEAEAILAE
# B4: GBRAPL2_175_7337 (protein)
# chain: SLEDEVLEALIEALELLSEKADDEVSDLLDAAMALLETDGRAALPRVAELLKKASEEAKDNPELSALLEELAAAAKEFAEGGDLEEILKKAKEIIKKIKA
# B5: GBRAPL2_151_7318 (protein)
# chain: EELEELLKRLKKLAEKLAKLAEELAKEDPEHATEVETLVGGVEADIILAEEEEDEEEKRRHLLRAAELAADAAKLIAEVLKKEEAKKLAEEAKELAEKLK
# B6: GBRAPL2_151_7320 (protein)
# chain: EELEELERRARELLEELEELVKELEEKKPEHSTEVETLVGGAEADLLLAEEAEDPEEKRRFLLEAAKLIRDAFELIAKILGSERAKELAEEAKELAKELE
# B7: GBRAPL2_151_7325 (protein)
# chain: SELDELLKKLKELLERLEKLVKEAAKEKPEYETTLETLVGGAEADLLLAEEAENDEEKRRHLKEAAELIRDAAEEIAKITGKEEAKKLAEEAKKLLKELE
# B8: GBRAPL2_151_7316 (protein)
# chain: EWKEEALKALEEGAKAVEEFAKSLPESEELERTELELLAGGLDAYKALIEETDDEEEIRRLLKEAAELVEDAAEIAKKLGREEAAKKLEKIAKKLKELAE
# B9: GBRAPL2_151_7324 (protein)
# chain: SELEKLLKELKKLLEELEKLVKEASEKYPEYSIELETLAGGAEADILLAEEAKNDEEKRKYLKRAAELIADAAKLIAEITGDERAKKLAEEAKKILKELE
# B10: GBRAPL2_151_7312 (protein)
# chain: SLKEKAVEKLKEAAELVEEAAKALPESQELERTELELIAGGMDADAILIEETEDEEEIKKIIKESAERVEDAAKIAKKLGLEELAKKLEEKAKELKKLAE
# B11: GBRAPL2_151_7321 (protein)
# chain: SELEKLKKEAEKLLEELEKLVKELEKKKPEKSTEVETLLGGAEADLILAEEAEDPEEKRRFLLEAAELLADAFKLIAKVLGSEKAKKLAKEAEELAKKLA
# B12: GBRAPL2_175_7332 (protein)
# chain: SAREELVKRLAELALRLAEKADDETEDLLLAAAALLEEGGEENLKRAAELIKEAAKEIKDDERLKKAAAELAEAAELLIAGEDVEKAEEELRKAEELLEK
# B13: GBRAPL2_151_7310 (protein)
# chain: ELKEKVVKALKEAAKALEELAELLSPEHELEKTEIELIAGGMDAYAALVEETEDEEKIKEITKEAAELVEDAAKIAKELGLEEQAKKLEEIAKKLKELAA
# B14: GBRAPL2_151_7317 (protein)
# chain: SELEKLLKELKALAEELWKLAEELAKKDPSVATEVETLVGGVEADIILAEEEEDPEEKRKHLLEAAKLAKDAAELIAEVLKSEKAKKLAEKAKKLAEKLK
# B15: GBRAPL2_175_7334 (protein)
# chain: SALDELLARLAALLDELSERADDETADLLDAAMALLELEGAAAAARVAELLREAAELAADNPRLRAALEELARAAALIAEGAAPEEVQAELDRAAALLAE
# B16: GBRAPL2_151_7311 (protein)
# chain: DLKEKAVKALEEAAKALEELAEKLSEEQELEKTEIELLAGGMDAYAILVEETEDEEEIKRIVKDAAELVEDAAKIAKELGLEEDAKKLKEIAKKLKELAK
# B17: GBRAPL2_151_7313 (protein)
# chain: GWKEEALKALKEAAEAIEKAAEALPPEHELERTELELLAGGMDAYRALVEETDDREEIKRLLKDAAELVKDAAEIMEKLGKEEAAKKLKKIAEKLKKLAE
# B18: GBRAPL2_175_7336 (protein)
# chain: SLKDEVLAALIEALELLAEKANDEVQDLLEAAMALLEVDGESALPQVAKLLEEAAKEAKDNPELQKLLKELAAAAKEAAEGGDLEEILARAQAIIKEIKA
# B19: GBRAPL2_175_7331 (protein)
# chain: SATEEALKRIAELLERLAERLDGEASDLLLAAAALVEQQGVAAAARAAELVKEAAKLVADDPRLRAALEELAAALKLLAAGAAVEEVQAEIDRAEALLEA
# B20: GBRAPL2_175_7335 (protein)
# chain: SKKEEAIKKLIEALELLAEKANDEVQDLLEAAAAVLELDGESGIEQAAKIVKQAAKDAKDNPELQKLLKELAKALKLLAEGGDIEEVIKKAEKIIKELKK
# B21: GBRAPL2_151_7319 (protein)
# chain: GELEELEKKLKELIKKLEKLLEKLKKEKPEYETEVSTLLGGAEADLLLAEEAEDPEEKRRFLAEAAELAADAFKLIAEVLGSEEAKKLAEEAKKLLEKLK
# B22: GBRAPL2_175_7329 (protein)
# chain: SERDELIKRLAELLEKLAEEVDGEASDLLLAAAALLEEEGIEAAKRVAELLKEAAKEIEGNEKLKKAAEALAEAAKLLAEGAPAEEVQKKLEEAEKLLKE
# B23: GBRAPL2_151_7306 (protein)
# chain: SKKEKAIELLKEAAKTAEEAVKKLSEEQELEKTELELIAGGLEALAILVEETDDEEKIKKLVKEAAELVEDAAKLAEELGLEEEAKKLKELAKELKKLAE
# B24: GBRAPL2_175_7330 (protein)
# chain: SALEELLKRLAELLEELAEKLDDEASDLLLAAAALIEQDGVAAAKRAAELVKEAAKKVKDNPKLQAALEELAAALELIAAGKAPEEVKAELEKAEALLKE
# B25: GBRAPL2_175_7333 (protein)
# chain: SARQELVKRIRDLLLKLAEKADDETQDLLLAAAALLEEGGEENLKRALELVKEAAKEEKNDATLQQAAAELAAALALLIEGKPVEEAQKEIDAAAKLLAK
# B26: GBRAPL2_151_7309 (protein)
# chain: KLKEEVIEALERAAEAVEKAAEKLSPEQELERTELELIAGGMEAYAALVEETEDEEKIKEITRRAAEMVRDAAEIAKELGLEEEAKELEEIAKELEELAA
# B27: GBRAPL2_151_7308 (protein)
# chain: SEKEKAIELLKKAAEAAEEAIKALSEDQELEKTEFELIAGGLEALAILIEEEDDEEKIKELVKRGAELVKDAAELAKKLGLEEQAKKLKEIAKELEKLSK
# B28: GBRAPL2_151_7307 (protein)
# chain: SRKEEAIRLLEEAARTAEEAVEALPESKELEKTELELLAGGLDALAILVEEEDDEEKVRELVKEGAELTEDAARLARELGLEEQARRLEELSRRLKELAE
# B29: GBRAPL2_151_7323 (protein)
# chain: SELEKLLKEAKKLLKKLEKLVKEAAKKDPKYETELETLVGGAEADLILAEEAKNDEEKREHLKRAAELIADAAELIAKITGSEEAKKLAEEAKELLKKLE
# B30: GBRAPL2_151_7326 (protein)
# chain: SELERLLEKLKELLEKLEKLVEEAAKKDPSHEIELETLVGGAEADLLLAEEAPNDEEKRRFLKEAAELIKDAAELIAKITGSEEAKKLAEEAREILKELE
# B31: GBRAPL2_151_7314 (protein)
# chain: SWKEEALKALEKGAKAIEEFAKSLPEEHELERTEAELLAGGMEAYRALIEETDDEEEIKRLLKEAAELVKDAAEIAKELGFEKEAKELEKIAKELEKLAK
# B32: GBRAPL2_151_7315 (protein)
# chain: SWKEEALKALEEAAEAIEEAAKKLPPEHELERTELELLAGGMDAYKALIEETDDEEEIKRLLKEAAELVKEAAEIMKKLGFEEEAKKLEKIAKELEKLAK
# Biological target: GABARAPL2, P60520
# Test: median log2 fold change of GCK-ALFA target abundance (FLAG IP / Myc IP barcode read proportion) (log2 ratio); each designed protein is fused to an ALFA-tag nanobody in HEK293 cells to bring the named protein to FLAG-tagged glucokinase (GCK); Myc marks an untargeted standard; higher = target protein stabilised (more abundant)
# Conditions: target protein: 3xFLAG-MCP-GCK-ALFA reporter; HEK293 landing pad (RPLP)
# Summary of the method: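 Binders fused to an ALFA nanobody were recombined as a library into HEK293 landing-pad cells, which were induced with 2 μg mL^−1 doxycycline and then transfected to express a FLAG-tagged target and a Myc-tagged standard. After 48 h, circular RNA barcodes recovered by anti-FLAG and anti-Myc immunoprecipitation of lysates were reverse transcribed, amplified and sequenced. Each binder's target abundance is the median log2 ratio of FLAG to Myc barcode read proportions, from barcodes present at ≥10^−7 in both replicates, binders carrying ≥3 barcodes per replicate, a 10^−6 pseudocount and pooled replicates.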
# GABARAPL2, P60520, sequence (P60520 whole entry, the tested form may be a part): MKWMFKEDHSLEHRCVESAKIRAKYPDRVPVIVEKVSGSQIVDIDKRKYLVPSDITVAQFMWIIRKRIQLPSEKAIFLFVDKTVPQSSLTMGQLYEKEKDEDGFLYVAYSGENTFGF
row,Binder,median log2 fold change
1,B1,0.22
2,B2,0.118
3,B3,-0.358
4,B4,0.0611
5,B5,0.242
6,B6,0.183
7,B7,0.129
8,B8,0.266
9,B9,0.242
10,B10,0.307
11,B11,0.168
12,B12,0.136
13,B13,0.111
14,B14,0.0623
15,B15,0.086
16,B16,-0.0443

row,Binder,median log2 fold change
1,B17,-0.0822
2,B18,0.166
3,B19,0.0704
4,B20,0.0436
5,B21,0.141
6,B22,0.194
7,B23,0.123
8,B24,0.207
9,B25,0.119
10,B26,0.0437
11,B27,0.202
12,B28,-0.403
13,B29,0.39
14,B30,0.164
15,B31,0.164
16,B32,-0.126

# — the supplement of paper PMC12632987
